PubChem BioAssay (EPA / NIEHS)
Records with an inconclusive call do not appear. Active and inactive are the calls of the source. How the source made its calls, unless noted: active means hit-call score of the fitted dose curve at least 0.9, where 1 is the maximum; inconclusive means response in the unintended direction; inactive means score below 0.9.

Assays:
[1] = CCTE_Deisenroth_5AR_NBTE_donor: CCTE's 5alpha-reductase NanoBRET Target Engagement Assay […], Deisenroth Lab (AID 2284319; active means hit-call score of the fitted dose curve at least 0.9, where 1 is the maximum; inactive means score below 0.9); details: actives raise or lower the signal
In short: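 Donor NanoLuc luminescence at 460-20 nm is the read-out, serving artifact detection. Transiently expressed SRD5A2-NanoLuc in HEK293T; 5 h total chemical exposure, testosterone tracer added for the final 2 h; fitting bidirectional relative to DMSO baseline.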

[2] = CCTE_Deisenroth_5AR_NBTE_acceptor: CCTE's 5alpha-reductase NanoBRET Target Engagement Assay - Autofluorescence Screen, Deisenroth Lab (AID 2284321; active means hit-call score of the fitted dose curve at least 0.9, where 1 is the maximum; inactive means score below 0.9;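 further: compound fluorescence in the acceptor channel under 460 nm excitation flags autofluorescence artifacts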); details: actives raise or lower the signal
In short: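 Acceptor fluorescence intensity was read as an artifact-detection endpoint. Test chemicals at an assumed nominal 100 uM were excited at 460 nm across three independent runs. Activity was fitted bidirectionally against DMSO.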

SRD5A2 (gene 6716) = assay: CCTE_Deisenroth_5AR_NBTE_ratio: CCTE's 5alpha-reductase NanoBRET Target Engagement Assay - Ratio, Deisenroth Lab (AID 2284322; active means hit-call score of the fitted dose curve at least 0.9, where 1 is the maximum; inactive means score below 0.9); details: actives raise or lower the signal
In short: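 Reverse-transfect HEK293T with pNLF1-C-SRD5A2, express 20 h. Pre-incubate cells with chemical 3 h (8-point series, 10 nM - 29.9 uM, duplicate). Add testosterone tracer, 2 h more. Add substrate/inhibitor, read donor and acceptor emission.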

[3] = TAMU_PeakParms_SingleDonor1434_Asystole: Texas A&M University (TAMU) 1.5-hr Human Induced Pluripotent Stem Cell (iPSC)-derived Cardiomyocytes Calcium (Ca+2) Flux Assay for Cardiotoxicity: Asystole (quiescence of beating) (AID 2284328)
In short: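 Average Ca2+-flux peak frequency (beats/s) was recorded in single-donor iPSC-derived cardiomyocytes after 90 min exposure (0.2–100 uM final, 0.5% DMSO). Asystole POD set as EC95 against DMSO, no preprocessing.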

[4] = VALA_TUBIPS_Antagonist_CellCount: Viability Assessment in the VALA Sciences human iPS-derived Endothelial Tubule Formation (TUBIPS) Antagonism Assay (AID 2284335)
[5] = VALA_MIGHUV1_ScratchOnly_WoundArea: VALA Sciences human Umbilical Vein Endothelial Cell Migration (MIGHUV) Assay, Area of Scratch Wound Inhibited Recovery (AID 2284336)
In short: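 HUVEC monolayers (9000 cells/well) were scratched after 24 h, dosed within 30 min (six concentrations, triplicate, 0.1% DMSO), allowed 24 h recovery, then fixed. Hoechst-stained nuclei in the wound imaged; cytochalasin D as reference.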

[6] = VALA_TUBHUV_Agonist_TubuleLength: VALA Sciences human Umbilical Vein Endothelial Tubule Formation (TUBHUV) Agonism Assay (AID 2284337)
In short: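 HUVEC co-cultured with fibroblasts (1:3) 3 days in 10 ng/ml VEGF, then 3 days with compound plus VEGF; 0.1 % DMSO neutral control. Fixed, nuclear and CD31 stained; tubule length by fluorescence imaging.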

[7] = VALA_TUBIPS_Agonist_CellCount: Viability Assessment in the VALA Sciences human iPS-derived Endothelial Tubule Formation (TUBIPS) Agonism Assay (AID 2284338)
SERPINA7 (gene 6906) = assay: CCTE_GLTED_hTBG: CCTE's human Thyroxine-binding Globulin (TBG) Inhibition Assay, Great Lakes Toxicology and Ecology Division (GLTED) Lab (AID 2284343);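 further: active chemicals lower fluorescence versus DMSO baseline by displacing probe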
In short: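 Measures how far test chemicals displace ANSA bound to purified human TBG. The read-out is fluorescence at 380 nm excitation and 475 nm emission, taken after 2 h of incubation.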

[8] = VALA_TUBHUV_Antagonist_TubuleLength: VALA Sciences human Umbilical Vein Endothelial Tubule Formation (TUBHUV) Antagonism Assay (AID 2284325)
In short: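 HUVEC–HDF co-culture (1:3) pre-grown 3 days with 10 ng/ml VEGF, then 3 days with compound plus VEGF. Fixed, nuclear and CD31 stained; total tubule length by imaging versus 0.1% DMSO; suramin 100 uM positive control.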

[9] = system: Brachyury (BRA) Protein Expression, Deisenroth Lab, TBXT (gene 6862); assay: CCTE_Deisenroth_DEVTOX-GLR_legacy_Bra: (Legacy) CCTE's DevTox GLR-Endo Assay Evaluation of Brachyury (BRA) Protein Expression, Deisenroth Lab (AID 2284329; active means hit-call score of the fitted dose curve at least 0.9, where 1 is the maximum; inactive means score below 0.9)
In short: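 Human pluripotent RUES2-GLR line was exposed twice during 48 h differentiation to a 10-point series, 1 nM - 200 uM. Fraction of Bra-positive cells was scored by imaging against pluripotent baseline and fitted after 0.2% DMSO subtraction.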

[10] = CCTE_Deisenroth_DEVTOX-GLR_legacy_CellCount: (Legacy) Viability Assessment in CCTE's DevTox GLR-Endo Assay, Deisenroth Lab (AID 2284331; active means hit-call score of the fitted dose curve at least 0.9, where 1 is the maximum; inactive means score below 0.9); details: actives raise or lower the signal
In short: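 Nuclei count by fluorescence high-content imaging (5 fields/well) after 48 h differentiation of RUES2-GLR cells. Two exposures, 24 h apart; 1 nM - 200 uM series; n=4. Bidirectional fit vs DMSO.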

[11] = system: SRY-box transcription factor 17 (SOX17) Protein Expression, Deisenroth Lab, SOX17 (gene 64321); assay: CCTE_Deisenroth_DEVTOX-GLR_legacy_Sox17: (Legacy) CCTE's DevTox GLR-Endo Assay Evaluation of SRY-box transcription factor 17 (SOX17) Protein Expression, Deisenroth Lab (AID 2284341; active means hit-call score of the fitted dose curve at least 0.9, where 1 is the maximum; inactive means score below 0.9); details: actives raise or lower the signal
In short: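 RUES2-GLR human pluripotent cells, seeded 24 h, then differentiated 48 h in defined media with two chemical exposures 24 h apart (1 nM - 200 uM, 10 points). Sox17+ fraction from high-content fluorescence imaging; bidirectional fit versus 0.2% DMSO.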

[12] = system: SRY-box transcription factor 2 (SOX2) Protein Expression, Deisenroth Lab, SOX2 (gene 6657); assay: CCTE_Deisenroth_DEVTOX-GLR_legacy_Sox2: (Legacy) CCTE's DevTox GLR-Endo Assay Evaluation of SRY-box transcription factor 2 (SOX2) Protein Expression, Deisenroth Lab (AID 2284346; active means hit-call score of the fitted dose curve at least 0.9, where 1 is the maximum; inactive means score below 0.9)
In short: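 hPSC RUES2-GLR, 384-well; 24 h seed → 48 h endoderm differentiation, 2 doses q24h, 1 nM–200 uM. Fix, nuclear dye, 5 fields/well. Sox2+ cells/cell count; cell positive if >5x BMAD over endoderm ctrl; gain direction vs DMSO.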

[13] = VALA_MIGHUV1_ScratchOnly_CellCount: Viability Assessment in the VALA Sciences human Umbilical Vein Endothelial Cell Migration (MIGHUV) Assay, Scratch Wound Inhibited Recovery (AID 2284327)
In short: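 HUVEC scratched after 24 h culture, chemical added within 30 min at 6 concentrations in triplicate (0.1% DMSO vehicle). After 24 h recovery, fixed cells were counted by Hoechst nuclear imaging in the wound area.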

TTR (gene 7276) = assay: CCTE_GLTED_hTTR_0.5uM: CCTE's human Transthyretin (hTTR) Inhibition Assay, with 0.5uM TTR, Great Lakes Toxicology and Ecology Division (GLTED) Lab (AID 2284320; active means hit-call score of the fitted dose curve at least 0.9, where 1 is the maximum; inactive means score below 0.9)
In short: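 Cell-free displacement assay in which human TTR at 0.5 uM was incubated with test chemical for 2 h. Displacement of the ANSA probe was read by fluorescence at 380 nm excitation/475 nm emission. Loss of signal was fitted in the positive direction versus DMSO.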

[14] = CCTE_Mundy_HCI_iCellGluta_NOG_NeuriteLength: CCTE's Neurite Outgrowth Assay in iCellGluta cells for Neurite Length, Mundy Lab (AID 2284318)
In short: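 Automated high-content imaging of betaIII-tubulin (Alexa Fluor-488) and Hoechst-stained cells gave neurite length, normalized to the DMSO baseline.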

[15] = CCTE_Mundy_HCI_iCellGluta_NOG_NeuriteCount: CCTE's Neurite Outgrowth Assay in iCellGluta cells for Neurite Count, Mundy Lab (AID 2284342);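 further: chemical exposure about 48 hours starting 2 hours after plating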
[16] = IUF_NPC1_cytotoxicity_72hr: Cytotoxicity Assessment at 72 hours in the Leibniz Research Institute for Environmental Medicine (IUF) Neural Progenitor Cell Proliferation Assay (NPC1) (AID 2284332);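 further: rising LDH signal means more cytotoxicity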
In short: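 hNPC spheres (fetal brain, gestational week 16-19) grown under proliferative EGF/FGF conditions, pH 7.2-7.6, were treated continuously for 72 h. Cytotoxicity came from LDH-coupled resazurin fluorescence in each well's supernatant.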

[17] = CCTE_Mundy_HCI_iCellGluta_NOG_NeuronCount: CCTE's Neurite Outgrowth Assay in iCellGluta cells for Neuron Count, Mundy Lab (AID 2284340);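 further: cells fixed about 48 h after compound addition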
In short: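 Neuron count read by automated high-content imaging of Hoechst 33342 and betaIII-tubulin/Alexa Fluor-488 labelling in human iPSC glutamatergic neurons. Activity fitted relative to DMSO.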

Measured: AC50

CCN(CC)C(=S)SSC(=S)N(CC)CC
active: [1] 50 µM | [2] 39.6 µM | SRD5A2 (gene 6716) 50 µM | SERPINA7 (gene 6906) 11.7 µM
inactive: [3] | [4] | [5] | [6] | [7]

CCc1ccc(O)c(C(C)(C)C)c1
active: SERPINA7 (gene 6906) 35.3 µM

CCCC(CCC)C(=O)O
inactive: [8] | [3] | [9] | [10] | [4] | [11] | [12]

CCCCCCCCCC
inactive: [13] | [4] | [5]
active: [7] 7.79 µM

O=S(=O)(O)CCC(F)(F)C(F)(F)C(F)(F)C(F)(F)C(F)(F)C(F)(F)F
active: TTR (gene 7276) 5.35 µM

FC(F)(F)C(F)(F)C(F)(F)C(F)(F)C(F)(F)C(F)(F)I
inactive: [14] | [15]

Cn1cc[nH]c1=S
inactive: [14] | [13] | [16] | [4] | [5] | [6] | [7] | [17] | [15]

O=C(Cl)C(F)(F)C(F)(F)C(F)(F)C(=O)Cl
inactive: [14] | [17] | [15]

OC[C@H]1O[C@@](CO)(O[C@H]2O[C@H](CO)[C@@H](O)[C@H](O)[C@H]2O)[C@@H](O)[C@@H]1O
inactive: [3]

c1ccc2cc3ccccc3cc2c1
inactive: [14] | [3] | [17] | [15]

CC(C)C(=O)Nc1ccc([N+](=O)[O-])c(C(F)(F)F)c1
inactive: SERPINA7 (gene 6906)

C[C@]12C=CC(=O)C=C1CC[C@H]1[C@@H]3C[C@@H](O)[C@](O)(C(=O)CO)[C@@]3(C)C[C@H](O)[C@@]12F
active: [14] 19.8 µM | [15] 23.7 µM
